Measured values as given in PubChem BioAssay.

Test: JC-1 mitochondrial signal, unstimulated myeloma cells – cell-based, JC-1 fluorescence, RPMI8226, 24 h, 100 nL compound, profiling panel (AID 1169); also: test concentration not given here
Conditions: JC-1 mitochondrial potential fluorescence, higher = more signal

| SMILES | z-score |
| --- | --- |
| O=C1O[C@H](c2ccccc2)[C@H](c2ccccc2)N2[C@H]1[C@@H](C(=O)N1CCN(c3ncccn3)CC1)[C@]1(C(=O)Nc3ccc(C#CC4=CCCCC4)cc31)[C@H]2c1ccc(O)cc1 | -0.745 |
| O=C1OCCC/C=C\[C@H]2OC34C=CCN(c5ccc6ccccc6c5)C(=O)[C@H]3N(CCCCCCO)C(=O)[C@@H]4C12 (stereo partly specified) | -0.967 |
| C#CCN(CC=C(C)C)[C@H](CO)c1ccccc1 | -0.383 |
| C=C(CCCC)C(=O)CC[C@H](OC(C)=O)c1cccc(OCCO)c1 | 0.139 |
| COCCOC(=O)N1C(=O)[C@@]2(c3cc(C#Cc4ccc(OC)cc4)ccc31)[C@H](C(N)=O)[C@H]1C(=O)O[C@H](c3ccccc3)[C@H](c3ccccc3)N1[C@@H]2c1ccccc1OCCO | -0.994 |
| COc1ccc(C(=O)Nc2cccc(CN3C(=O)[C@]4(O[C@H](CCO)[C@@H]([Si](C)(C)c5ccc(OC)cc5)[C@@H]4C)c4ccccc43)c2)cc1 | -0.73 |
| Cc1ccc(S[C@]2(C(=O)NCC(F)(F)F)CC(=O)N(C(C)C)[C@@H]2c2ccc(CO)cc2I)cc1 | -0.815 |
| COC(=O)[C@@]1(Cc2ccc(OC)cc2)[C@H]2c3cc(C(=O)N(C)C)n(CCN4CNCC4=O)c3C[C@H]2CN1C(=O)c1ccccc1 | -0.111 |
| COCCOC(=O)N1C(=O)[C@@]2(c3cc(C#CCNC(N)=O)ccc31)[C@H](C(=O)NC[C@H](O)c1ccccc1)[C@H]1C(=O)O[C@H](c3ccccc3)[C@H](c3ccccc3)N1[C@@H]2c1ccccc1OCCO | -0.548 |
| CC(C)(C)OC(=O)CC[C@]1(C(=O)O)N=C(c2ccc(OCCCO)cc2)O[C@H]1c1ccccc1N=[N+]=[N-] | -0.506 |
| O=C1C2C=CC(C(O)C(c3ccccc3)c3ccccc3)N(n3cnnc3)C2C(=O)N1Cc1ccccc1 (stereo unspecified) | -0.42 |
